Reference: the supplement of paper PMC7411054
Where a name gives a salt, the structure may show the parent alone.

How the values were obtained:
Settings in all cases: treatment time: 24 h
A549-ACTB-RAB5A = test: phenotypically active (imaging signature differs from DMSO and reproducible) at any of 0.3-9 uM (binary (1 = active, 0 = inactive)); higher = active
Outline: (§1)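 Four wells per concentration (0.3, 1, 3 or 9 µM) were treated for 24 h in each of fifteen gene-edited reporter lines from A549, HepG2 and WPMY1 cells, then imaged live. After normalising live-cell features to solvent control wells, deviation was defined as ≥3 of 4 wells lying past the 95th percentile of control Euclidean distances. Reproducibility was defined as a median replicate Pearson correlation above the 95th percentile of non-replicates. Both had to hold for phenotypic activity.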

A549-CANX-COX4 = test: as above
Outline: as §1

A549-GM130-SQSTM1 = test: as above
Outline: as §1

A549-TP53BP1-CLTA = test: as above
Outline: as §1

A549-TUBA1B-RELA = test: as above
Outline: as §1

HepG2-ACTB-RAB5A = test: as above
Outline: as §1

HepG2-CANX-COX4 = test: as above
Outline: as §1

HepG2-GM130-SQSTM1 = test: as above
Outline: as §1

HepG2-TP53BP1-CLTA = test: as above
Outline: as §1

HepG2-TUBA1B-RELA = test: as above
Outline: as §1

WPMY1-ACTB-RAB5A [1] = test: as above
Outline: as §1

WPMY1-CANX-COX4 [2] = test: as above
Outline: as §1

WPMY1-GM130-SQSTM1 [3] = test: as above
Outline: as §1

WPMY1-TP53BP1-CLTA [4] = test: as above
Outline: as §1

WPMY1-TUBA1B-RELA [5] = test: as above
Outline: as §1

WPMY1-GM130-SQSTM1 [6] = test: lowest phenotypically active concentration; higher = less potent
Outline: as §1

WPMY1-ACTB-RAB5A [7] = test: as above
Outline: as §1

WPMY1-TUBA1B-RELA [8] = test: as above
Outline: as §1

WPMY1-CANX-COX4 [9] = test: as above
Outline: as §1

WPMY1-TP53BP1-CLTA [10] = test: as above
Outline: as §1

Structure (SMILES) | phenotypically active (A549-ACTB-RAB5A) | phenotypically active (A549-CANX-COX4) | phenotypically active (A549-GM130-SQSTM1) | phenotypically active (A549-TP53BP1-CLTA) | phenotypically active (A549-TUBA1B-RELA) | phenotypically active (HepG2-ACTB-RAB5A) | phenotypically active (HepG2-CANX-COX4) | phenotypically active (HepG2-GM130-SQSTM1) | phenotypically active (HepG2-TP53BP1-CLTA) | phenotypically active (HepG2-TUBA1B-RELA) | phenotypically active (WPMY1-ACTB-RAB5A [1]) | phenotypically active (WPMY1-CANX-COX4 [2]) | phenotypically active (WPMY1-GM130-SQSTM1 [3]) | phenotypically active (WPMY1-TP53BP1-CLTA [4]) | phenotypically active (WPMY1-TUBA1B-RELA [5]) | lowest phenotypically active concentration (WPMY1-GM130-SQSTM1 [6]) [µM] | lowest phenotypically active concentration (WPMY1-ACTB-RAB5A [7]) [µM] | lowest phenotypically active concentration (WPMY1-TUBA1B-RELA [8]) [µM] | lowest phenotypically active concentration (WPMY1-CANX-COX4 [9]) [µM] | lowest phenotypically active concentration (WPMY1-TP53BP1-CLTA [10]) [µM]
Nc1ncnc2c1c(COc1cccc(Cl)c1)nn2C1CCOCC1 | 0 (inactive) | 0 (inactive) | 0 (inactive) | 0 (inactive) | 0 (inactive) | 0 (inactive) | 0 (inactive) | 0 (inactive) | 1 (active) | 0 (inactive) | 0 (inactive) | 0 (inactive) | 0 (inactive) | 0 (inactive) | 0 (inactive) | – | – | – | – | –
CC(C)C(=O)Nc1ccc([N+](=O)[O-])c(C(F)(F)F)c1 [flutamide] | 0 (inactive) | 0 (inactive) | 0 (inactive) | 0 (inactive) | 0 (inactive) | 0 (inactive) | 0 (inactive) | 0 (inactive) | 0 (inactive) | 0 (inactive) | 0 (inactive) | 0 (inactive) | 1 (active) | 0 (inactive) | 0 (inactive) | 9 | – | – | – | –
Oc1cc(O)cc(/C=C/c2ccc(O)c(O)c2)c1 [Piceatannol] | 0 (inactive) | 0 (inactive) | 0 (inactive) | 0 (inactive) | 0 (inactive) | 0 (inactive) | 0 (inactive) | 0 (inactive) | 0 (inactive) | 0 (inactive) | 1 (active) | 0 (inactive) | 1 (active) | 0 (inactive) | 1 (active) | 3 | 9 | 9 | – | –
CC1(C)CC(=O)c2c(S(C)(=O)=O)sc(Cl)c2C1 | 0 (inactive) | 0 (inactive) | 0 (inactive) | 0 (inactive) | 0 (inactive) | 0 (inactive) | 0 (inactive) | 1 (active) | 0 (inactive) | 0 (inactive) | 0 (inactive) | 0 (inactive) | 1 (active) | 0 (inactive) | 0 (inactive) | 3 | – | – | – | –
Cc1ccc(C(=O)Oc2ccc(C(O)CNC(C)(C)C)cc2OC(=O)c2ccc(C)cc2)cc1 (stereo not given) [bitolterol] | 0 (inactive) | 0 (inactive) | 0 (inactive) | 0 (inactive) | 0 (inactive) | 0 (inactive) | 0 (inactive) | 0 (inactive) | 0 (inactive) | 0 (inactive) | 0 (inactive) | 1 (active) | 0 (inactive) | 0 (inactive) | 0 (inactive) | – | – | – | 9 | –
CN(C)CCOC(c1ccccc1)c1ccccc1 [diphenhydramine] | 0 (inactive) | 0 (inactive) | 0 (inactive) | 0 (inactive) | 0 (inactive) | 0 (inactive) | 0 (inactive) | 0 (inactive) | 0 (inactive) | 0 (inactive) | 1 (active) | 1 (active) | 1 (active) | 1 (active) | 1 (active) | 9 | 9 | 9 | 9 | 9
O=S(=O)(NCCCCCCc1ccccc1)c1cccc2c(Cl)cccc12 | 0 (inactive) | 0 (inactive) | 0 (inactive) | 0 (inactive) | 0 (inactive) | 0 (inactive) | 0 (inactive) | 0 (inactive) | 0 (inactive) | 1 (active) | 1 (active) | 1 (active) | 0 (inactive) | 0 (inactive) | 0 (inactive) | – | ≤ 0.3 | – | ≤ 0.3 | –
CC(C)[C@H](N)C(=O)OCC(CO)OCn1cnc2c(=O)[nH]c(N)nc21 (stereo not given in full) [valganciclovir] | 0 (inactive) | 0 (inactive) | 0 (inactive) | 0 (inactive) | 0 (inactive) | 0 (inactive) | 0 (inactive) | 0 (inactive) | 0 (inactive) | 0 (inactive) | 0 (inactive) | 0 (inactive) | 1 (active) | 0 (inactive) | 0 (inactive) | 1 | – | – | – | –
COc1ccc(CCN(C)CCCC(C#N)(c2ccc(OC)c(OC)c2)C(C)C)cc1OC (stereo not given) [verapamil] | 1 (active) | 0 (inactive) | 1 (active) | – | 1 (active) | 0 (inactive) | 0 (inactive) | 0 (inactive) | – | 0 (inactive) | 0 (inactive) | 0 (inactive) | 0 (inactive) | – | 0 (inactive) | – | – | – | – | –
C=C[C@H]1CN2CC[C@H]1C[C@H]2[C@H](O)c1ccnc2ccc(OC)cc12 [Quinine dihydrochloride] | 1 (active) | 0 (inactive) | 1 (active) | – | 0 (inactive) | 0 (inactive) | 0 (inactive) | 0 (inactive) | – | 0 (inactive) | 0 (inactive) | 0 (inactive) | 0 (inactive) | – | 0 (inactive) | – | – | – | – | –
Clc1ccc2nsnc2c1NC1=NCCN1 [tizanidine] | – | 0 (inactive) | – | 0 (inactive) | – | 0 (inactive) | 0 (inactive) | 0 (inactive) | 0 (inactive) | 0 (inactive) | 0 (inactive) | 0 (inactive) | 0 (inactive) | 0 (inactive) | 0 (inactive) | – | – | – | – | –
